Reference: the supplement of paper PMC6522484
± gives the standard deviation of the averaged measurements.

Legend:
DLD1 [1] = assay: cell viability (CellTiter-Glo) relative to plate median (fraction of plate median); higher = more viable cells; details: 5 µM; treatment time 24 h; reporter: 7TFP
In short: (§1)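 Colorectal cancer cell lines stably transduced with lentiviral TCF/Wnt firefly luciferase reporters (7TFP or TCF4/Wnt) were seeded in 384-well plates. 24 h later they received library compounds at a final 5 µM for 24 h. Parallel plates were read for firefly luciferase or CellTiterGlo luminescence on a Tecan F500 reader. Each well's signal was normalised to the plate median (webcellHTS2, additive, no log transformation), and the mean of two independent replicates is reported.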

HCT116 = assay: as above; details: 5 µM; treatment time 24 h; reporter: TCF4/Wnt
In short: as §1

SW480 [2] = assay: as above; details: 5 µM; treatment time 24 h; reporter: 7TFP
In short: as §1

DLD1 [3] = assay: TCF/Wnt firefly luciferase reporter signal relative to plate median (fraction of plate median); higher = higher Wnt reporter signal; details: 5 µM; treatment time 24 h; reporter: 7TFP
In short: as §1

SW480 [4] = assay: as above; details: 5 µM; treatment time 24 h; reporter: 7TFP
In short: as §1

Row | Compound | cell viability (DLD1 [1]) | cell viability (HCT116) | cell viability (SW480 [2]) | TCF/Wnt firefly luciferase reporter signal (DLD1 [3]) | TCF/Wnt firefly luciferase reporter signal (SW480 [4])
1 | O=C1[C@@H]2CCCN2C(=O)[C@@H]2CCCN12 [Cyclo(Prolylprolyl)] | 0.978 ± 0.0071 | 1.03 ± 0.065 | 0.9595 ± 0.0078 | 0.811 ± 0.15 | 1.01 ± 0.05
2 | NC(=O)c1cccnc1 | 1.02 ± 0.021 | 1.01 ± 0.025 | 0.982 ± 0.021 | 1.16 ± 0.057 | 1.15 ± 0.11
3 | CCCCCCCCCCC[C@@H](C[C@@H]1OC(=O)[C@H]1CCCCCC)OC(=O)[C@H](CC(C)C)NC=O | 0.83 ± 0.15 | 1.03 ± 0.12 | 0.972 ± 0.018 | 1.01 ± 0.13 | 0.933 ± 0.023
4 | CC(C)[N+](C)(CCOC(=O)C1c2ccccc2Oc2ccccc21)C(C)C | 0.979 ± 0.021 | 1.01 ± 0.14 | 0.984 ± 0.017 | 1.06 ± 0.1 | 1.04 ± 0.06
5 | C[C@@H]1O[C@@H](O[C@H]2[C@H](Oc3cc(O)c4c(c3)O[C@H](c3ccc(O)cc3)CC4=O)O[C@H](CO)[C@@H](O)[C@@H]2O)[C@H](O)[C@H](O)[C@H]1O | 1.07 ± 0.042 | 0.916 ± 0.11 | 0.975 ± 0.02 | 0.992 ± 0.24 | 1.01 ± 0.16
6 | CC(C)C1NC(=O)C2CCCN2C1=O (single isomer, unassigned; isomere) [Cyclo(prolylvalyl) (Isomere)] | 1 ± 0.023 | 0.992 ± 0.054 | 0.958 ± 0.06 | 0.939 ± 0.067 | 0.944 ± 0.11
7 | COc1cc2c(cc1OC)[C@@H]1Cc3ccc(OC)c(OC)c3CN1CC2 | 0.97 ± 0.085 | 0.941 ± 0.038 | 0.9275 ± 0.0035 | 1.17 ± 0.18 | 1.03 ± 0.028
8 | CC[C@H](/C=C/[C@@H](C)[C@H]1CC[C@H]2[C@@H]3CCC4=CC(=O)CC[C@]4(C)[C@H]3CC[C@]12C)C(C)C | 0.999 ± 0.087 | 0.976 ± 0.18 | 1.02 ± 0.041 | 1.05 | 1.06 ± 0.028
9 | Cc1cc2cc3c(C)cc(=O)oc3c(C)c2o1 | 1.07 ± 0.021 | 0.954 ± 0.034 | 1 ± 0.022 | 1.14 ± 0.11 | 0.895 ± 0.037
10 | CCCCOc1ccc(OCCCN2CCOCC2)cc1 | 0.904 ± 0.086 | 0.976 ± 0.077 | 0.975 ± 0.011 | 0.993 ± 0.11 | 1.06 ± 0.014
11 | CCC1(c2ccccc2)C(=O)NCNC1=O | 1.02 ± 0.029 | 0.994 ± 0.15 | 1 ± 0.025 | 0.978 ± 0.1 | 1.06 ± 0.028
12 | COc1ccc(C(=O)c2ccccc2O)c(O)c1 | 0.953 ± 0.022 | 0.977 ± 0.0028 | 0.952 ± 0.016 | 1.16 ± 0.042 | 1.06 ± 0.057
13 | CC1CCC(NC(=O)N(CCCl)N=O)CC1 (stereo not given) | 1.01 ± 0.059 | 1.02 ± 0.071 | 1.015 ± 0.0071 | 1.08 ± 0.035 | 1.16 ± 0.028
14 | NCC[C@H](O)C(=O)N[C@@H]1C[C@H](N)[C@@H](O[C@H]2O[C@H](CN)[C@@H](O)[C@H](O)[C@H]2O)[C@H](O)[C@H]1O[C@H]1O[C@H](CO)[C@@H](O)[C@H](N)[C@H]1O | 1.01 ± 0.014 | 1 ± 0.037 | 0.995 ± 0.036 | 0.821 ± 0.11 | 0.905 ± 0.12
15 | CC(=O)OC/C=C(\C)CC/C=C(\C)CC/C=C(\C)CC/C=C(\C)CC/C=C(\C)CC/C=C(\C)CC/C=C(\C)CC/C=C(\C)CCC=C(C)C | 1.04 ± 0.042 | 0.96 ± 0.085 | 1.06 ± 0.028 | 0.807 ± 0.072 | 1.02 ± 0.057
16 | CN1[C@@H](CC(=O)c2ccccc2)CCC[C@H]1C[C@H](O)c1ccccc1 | 1.1 ± 0.13 | 0.987 ± 0.061 | 1.05 ± 0.021 | 0.998 ± 0.032 | 1.04 ± 0.098
17 | CC1=CC2C(CC1=O)C(C)=CCC2C(C)C (stereo not given) | 0.983 ± 0.095 | 0.971 ± 0.084 | 1 ± 0.012 | 0.987 ± 0.1 | 0.945 ± 0.19
18 | CC1=C(CCC(=O)O)c2cc3nc(cc4[nH]c(cc5[nH]c(cc1n2)c(C)c5C(C)O)c(C)c4C(C)O)C(C)=C3CCC(=O)O (stereo not given) | 1.01 ± 0.015 | 0.909 ± 0.11 | 0.964 ± 0.0099 | 1.01 ± 0.13 | 1.02 ± 0.16
19 | CC[C@@H]1C(=O)OC[C@@H]1Cc1cncn1C | 1.015 ± 0.0071 | 0.953 ± 0.067 | 0.992 ± 0.012 | 1.18 ± 0.05 | 1.16 ± 0.16
20 | COc1cc2c(cc1OC)[C@@H]1C(=O)c3ccc4c(c3O[C@@H]1CO2)C=CC(C)(C)O4 | 1.09 ± 0.021 | 0.79 ± 0.14 | 1.02 ± 0.094 | 0.9 ± 0.1 | 0.884
21 | COc1cc2nc(N(C)CCCNC(=O)C3CCCO3)nc(N)c2cc1OC (stereo not given) | 1.01 ± 0.12 | 0.973 ± 0.053 | 0.985 ± 0.035 | 0.972 ± 0.069 | 0.905 ± 0.053
22 | Cc1cccc(C)c1NC(=O)C1CCCCN1C (stereo not given) | 1 ± 0.078 | 0.959 ± 0.1 | 0.971 ± 0.035 | 1.05 ± 0.035 | 1.04 ± 0.12
23 | O=C(O)c1cc2ccccc2[nH]1 | 0.968 ± 0.011 | 0.994 ± 0.08 | 1.04 ± 0.028 | 1.12 | 1.08 ± 0.021
24 | N[C@H]1Cc2ccc(cc2)C(=O)[C@@H]2C[C@@H](O)CN2C1=O [cyclo(4-hydroxyprolyl-phenylalanyl)] | 0.951 ± 0.023 | 0.907 ± 0.16 | 0.956 ± 0.016 | 0.915 ± 0.18 | 1.03 ± 0.028
25 | Nc1nnc(-c2cccc(Cl)c2Cl)c(N)n1 | 1.05 ± 0.05 | 1.04 ± 0.069 | 0.975 ± 0.05 | 0.923 ± 0.018 | 0.985 ± 0.036
26 | CN[C@H](CC(=O)O)C(=O)O | 0.99 ± 0.028 | 0.966 ± 0.049 | 0.957 ± 0.0042 | 1.02 ± 0.014 | 0.85 ± 0.045
27 | OCc1ccccc1O | 1.11 ± 0.14 | 1.19 ± 0.035 | 1.14 ± 0.05 | 1.06 ± 0.12 | 0.866 ± 0.042
28 | CCOc1nc2cccc(C(=O)OC(C)OC(=O)OC3CCCCC3)c2n1Cc1ccc(-c2ccccc2-c2nn[nH]n2)cc1 (stereo not given) | 0.864 ± 0.052 | 0.959 ± 0.042 | 1.045 ± 0.0071 | 1.06 ± 0.2 | 1.07 ± 0.064
29 | C=C1C(N)CC2CC1C2(C)C (stereo not drawn) [3-AMINO-beta-PINENE] | 0.974 ± 0.093 | 0.9965 ± 0.005 | 0.918 ± 0.024 | 0.893 ± 0.0071 | 0.888 ± 0.016
